Results taken from PubChem BioAssay AID1159580 (chemical genetic matrix, 2015).
Where “and” joins values, the source holds several entries; their conditions need not be identical. Identical values can stand only once. The whole screen tested about 5,500 compounds, of which about 2,000 (36%) were called active. About 18% were inconclusive and are not listed. This is one part of the list. A number with no mark means an inactive call. No stated cut-off is given here; in the data, active means normalized growth mostly below about 0.91 (no sharp cut-off); inconclusive means no clear call, values can overlap the other calls; inactive means mostly above about 0.92.

Experiment: chemical genetic growth profiling, strain panel (AID 1159580);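 further: tested at 20 µM; growth read once vehicle control cultures reached saturation at 30 °C; 1 = growth at the plate median or of vehicle wells; lower values mean less growth of the strain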
Details: growth OD

COC(=O)c1c(C)cc(OC(=O)c2c(C)cc(O)c(C=O)c2O)c(C)c1O
normalized growth (S. cerevisiae deletion strains, locus YAL013W, strain DEP1, active compounds read low): 0.93
normalized growth (S. cerevisiae deletion strains, locus YBR021W, strain FUR4, active compounds read low): 1.05
normalized growth (S. cerevisiae deletion strains, locus YBR229C, strain ROT2, active compounds read low): 1
normalized growth (S. cerevisiae deletion strains, locus YCL029C, strain bik1, active compounds read low): 0.994
normalized growth (S. cerevisiae deletion strains, locus YDL035C, strain GPR1, active compounds read low): 0.994
normalized growth (S. cerevisiae deletion strains, locus YDL074C, strain BRE1, active compounds read low): 1.03
normalized growth (S. cerevisiae deletion strains, locus YDL101C, strain DUN1, active compounds read low): 1.01
normalized growth (S. cerevisiae deletion strains, locus YDL185W, strain tfp1, active compounds read low): 0.991
normalized growth (S. cerevisiae deletion strains, locus YDL192W, strain arf1, active compounds read low): 0.934
normalized growth (S. cerevisiae deletion strains, locus YDR101C, strain arx1, active compounds read low): 0.994
normalized growth (S. cerevisiae deletion strains, locus YDR162C, strain NBP2, active compounds read low): 0.899
normalized growth (S. cerevisiae deletion strains, locus YDR318W, strain mcm21, active compounds read low): 0.934
normalized growth (S. cerevisiae deletion strains, locus YDR388W, active compounds read low): 0.988
normalized growth (S. cerevisiae deletion strains, locus YDR502C, strain sam2, active compounds read low): 0.984
normalized growth (S. cerevisiae deletion strains, locus YEL061C, strain CIN8, active compounds read low): 0.971
normalized growth (S. cerevisiae deletion strains, locus YER110C, active compounds read low): 1.03
normalized growth (S. cerevisiae deletion strains, locus YER155C, strain BEM2, active compounds read low): 1.03
normalized growth (S. cerevisiae deletion strains, locus YER167W, strain BCK2, active compounds read low): 0.999
normalized growth (S. cerevisiae deletion strains, locus YGL078C, strain dbp3, active compounds read low): 1.01
normalized growth (S. cerevisiae deletion strains, locus YGL086W, strain mad1, active compounds read low): 0.942
normalized growth (S. cerevisiae deletion strains, locus YGL248W, strain PDE1, active compounds read low): 0.98
normalized growth (S. cerevisiae deletion strains, locus YGR078C, strain PAC10, active compounds read low): 0.971
normalized growth (S. cerevisiae deletion strains, locus YGR135W, strain pre9, active compounds read low): 0.893 (active)
normalized growth (S. cerevisiae deletion strains, locus YGR229C, strain SMI1, active compounds read low): 0.919
normalized growth (S. cerevisiae deletion strains, locus YGR252W, strain gcn5, active compounds read low): 1.01
normalized growth (S. cerevisiae deletion strains, locus YHR030C, strain SLT2, active compounds read low): 0.999 and 0.975
normalized growth (S. cerevisiae deletion strains, locus YHR079C, strain IRE1 (second series), active compounds read low): 0.999
normalized growth (S. cerevisiae deletion strains, locus YHR079C, strain IRE1, active compounds read low): 0.978
normalized growth (S. cerevisiae deletion strains, locus YHR094C, strain hxt1, active compounds read low): 1
normalized growth (S. cerevisiae deletion strains, locus YHR129C, strain ARP1, active compounds read low): 0.963
normalized growth (S. cerevisiae deletion strains, locus YHR200W, strain rpn10, active compounds read low): 0.962
normalized growth (S. cerevisiae deletion strains, locus YIL066C, strain RNR3, active compounds read low): 0.985
normalized growth (S. cerevisiae deletion strains, locus YIL073C, strain SPO22, active compounds read low): 1.02
normalized growth (S. cerevisiae deletion strains, locus YIL125W, strain kgd1, active compounds read low): 0.991
normalized growth (S. cerevisiae deletion strains, locus YIR030C, strain dcg1, active compounds read low): 1.03
normalized growth (S. cerevisiae deletion strains, locus YJL095W, strain BCK1, active compounds read low): 0.975 and 0.987
normalized growth (S. cerevisiae deletion strains, locus YJL134W, strain LCB3, active compounds read low): 1.01
normalized growth (S. cerevisiae deletion strains, locus YJL168C, strain set2, active compounds read low): 1.01
normalized growth (S. cerevisiae deletion strains, locus YJL187C, strain SWE1 (second series), active compounds read low): 0.972
normalized growth (S. cerevisiae deletion strains, locus YJR043C, strain POL32, active compounds read low): 0.971
normalized growth (S. cerevisiae deletion strains, locus YJR066W, strain TOR1, active compounds read low): 0.919
normalized growth (S. cerevisiae deletion strains, locus YKL068W, active compounds read low): 1.03
normalized growth (S. cerevisiae deletion strains, locus YKL085W, strain MDH1 (second series), active compounds read low): 0.987
normalized growth (S. cerevisiae deletion strains, locus YKL085W, strain MDH1, active compounds read low): 0.987
normalized growth (S. cerevisiae deletion strains, locus YKR001C, strain vps1, active compounds read low): 0.891 (active)
normalized growth (S. cerevisiae deletion strains, locus YLR039C, strain RIC1, active compounds read low): 0.947
normalized growth (S. cerevisiae deletion strains, locus YLR058C, strain SHM2, active compounds read low): 0.957
normalized growth (S. cerevisiae deletion strains, locus YLR102C, strain apc9, active compounds read low): 1.02
normalized growth (S. cerevisiae deletion strains, locus YLR113W, strain HOG1, active compounds read low): 0.995
normalized growth (S. cerevisiae deletion strains, locus YLR262C, strain YPT6, active compounds read low): 0.933
normalized growth (S. cerevisiae deletion strains, locus YLR268W, strain sec22, active compounds read low): 0.916
normalized growth (S. cerevisiae deletion strains, locus YLR330W, strain CHS5, active compounds read low): 1.01
normalized growth (S. cerevisiae deletion strains, locus YLR342W, strain FKS1 (second series), active compounds read low): 1.07
normalized growth (S. cerevisiae deletion strains, locus YLR371W, strain rom2, active compounds read low): 0.99
normalized growth (S. cerevisiae deletion strains, locus YLR418C, strain cdc73, active compounds read low): 0.924
normalized growth (S. cerevisiae deletion strains, locus YML016C, strain PPZ1, active compounds read low): 1
normalized growth (S. cerevisiae deletion strains, locus YML032C, strain rad52, active compounds read low): 0.96
normalized growth (S. cerevisiae deletion strains, locus YML124C, strain tub3, active compounds read low): 1
normalized growth (S. cerevisiae deletion strains, locus YMR078C, strain ctf18, active compounds read low): 1.02
normalized growth (S. cerevisiae deletion strains, locus YMR223W, strain ubp8, active compounds read low): 0.938
normalized growth (S. cerevisiae deletion strains, locus YMR263W, strain SAP30, active compounds read low): 0.987
normalized growth (S. cerevisiae deletion strains, locus YMR307W, strain GAS1, active compounds read low): 0.789
normalized growth (S. cerevisiae deletion strains, locus YNL067W, strain RPL9B, active compounds read low): 0.972
normalized growth (S. cerevisiae deletion strains, locus YNL183C, strain NPR1, active compounds read low): 0.917
normalized growth (S. cerevisiae deletion strains, locus YNL233W, strain BNI4, active compounds read low): 0.982
normalized growth (S. cerevisiae deletion strains, locus YNL250W, strain rad50, active compounds read low): 0.988
normalized growth (S. cerevisiae deletion strains, locus YNL271C, strain bni1, active compounds read low): 1.03
normalized growth (S. cerevisiae deletion strains, locus YNL298W, strain CLA4, active compounds read low): 1.01
normalized growth (S. cerevisiae deletion strains, locus YNL307C, strain MCK1, active compounds read low): 1.01
normalized growth (S. cerevisiae deletion strains, locus YNR052C, strain pop2, active compounds read low): 1
normalized growth (S. cerevisiae deletion strains, locus YOL006C, strain TOP1, active compounds read low): 1.06
normalized growth (S. cerevisiae deletion strains, locus YOL012C, strain htz1): 0.816
normalized growth (S. cerevisiae deletion strains, locus YOL147C, strain pex11, active compounds read low): 1.04
normalized growth (S. cerevisiae deletion strains, locus YOR061W, strain CKA2, active compounds read low): 1
normalized growth (S. cerevisiae deletion strains, locus YOR069W, strain VPS5, active compounds read low): 1
normalized growth (S. cerevisiae deletion strains, locus YOR136W, strain idh2, active compounds read low): 1.02
normalized growth (S. cerevisiae deletion strains, locus YOR144C, strain elg1, active compounds read low): 1.01
normalized growth (S. cerevisiae deletion strains, locus YOR184W, strain ser1, active compounds read low): 0.931
normalized growth (S. cerevisiae deletion strains, locus YOR231W, strain MKK1, active compounds read low): 0.981
normalized growth (S. cerevisiae deletion strains, locus YOR316C, strain cot1, active compounds read low): 1.03
normalized growth (S. cerevisiae deletion strains, locus YPL256C, strain CLN2, active compounds read low): 0.988
normalized growth (S. cerevisiae deletion strains, locus YPR119W, strain clb2, active compounds read low): 0.996
normalized growth (S. cerevisiae deletion strains, locus YPR141C, strain kar3, active compounds read low): 1
normalized growth (S. cerevisiae deletion strains, locus YPR163C, strain tif3, active compounds read low): 1.01
normalized growth (S. cerevisiae deletion strains, locus YPR167C, strain met16, active compounds read low): 0.963
normalized growth (S. cerevisiae deletion strains, strain wtn01, active compounds read low): 0.948
normalized growth (S. cerevisiae strains, strain wild type, active compounds read low): 0.926
